Twelve molecules from PubChem BioAssay (NCI) can be followed below.

Some test systems named below: NCI-H23 lung; NCI-H226 lung; NCI-H322M lung; HOP-62 NSCLC; NCI-H460 lung; HOP-92 NSCLC; NCI-H522 lung; A549/ATCC NSCLC; 786-0 renal; COLO 205 colon.
Common to all, as to assay: NCI-60 one-dose screen, 48 h (100 = growth as untreated, 0 = no growth, -100 = all killed)
Holding throughout (details): 10 µM unless noted

Each structure is given as a SMILES string. About 83,000 compounds went through this panel and 20% of them were active in at least one assay; those are over-represented in the sample as a whole.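 For each line, cells grew in 96-well plates with the test compound present at a single concentration for 48 hours.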 Unmarked numbers belong to inactive results. The source made the active and inactive calls. The calls were made as follows: active = growth percent below 10; inactive = the rest.

Take `CN[C@@]1(c2ccccc2Cl)CCCC[C@@H]1NCC1CCCO1` (stereo not given in full): the growth is 97.4% in the experiment on NCI-H23 lung; 97.8% in the experiment with NCI-H226 lung; 94.1% in the experiment on NCI-H322M lung; 97.4% in the experiment on HOP-62 NSCLC; 110% in the experiment with NCI-H460 lung; 92% with HOP-92 NSCLC. Besides, the growth in the experiment with NCI-H522 lung is 91.3%; in the experiment on A549/ATCC NSCLC, 98%; in the experiment on 786-0 renal, 97.7%; with COLO 205 colon, 109%.
Consider `CC(=O)C(c1c(O)c2ccccc2oc1=O)c1cc(=O)oc2c1ccc1ccccc12` (stereo not given), for which the growth is 100% in the experiment with NCI-H23 lung; 90.7% in the experiment on NCI-H226 lung; 106% with NCI-H322M lung; 90.9% with HOP-62 NSCLC; 102% with NCI-H460 lung; 65.4% in the experiment with HOP-92 NSCLC. In addition, the growth in the experiment on NCI-H522 lung is 96.2%; in the experiment on A549/ATCC NSCLC, 97%; in the experiment with 786-0 renal, 96.3%; with COLO 205 colon it was 112%.
As for `O=C1CC2(CC3(Cl)C(Cl)=C(Cl)C2(Cl)C3(Cl)Cl)C(=O)O1` (stereo not given), the growth in the experiment with NCI-H23 lung is 96.8%; in the experiment with NCI-H226 lung, 110%; in the experiment on NCI-H322M lung it was 99.3%; with HOP-62 NSCLC, 91.6%; with NCI-H460 lung, 112%; in the experiment with HOP-92 NSCLC, 107%. For the same molecule, the growth in the experiment on NCI-H522 lung is 102%; with A549/ATCC NSCLC, 105%; with 786-0 renal, 96.3%; in the experiment on COLO 205 colon it was 126%.
In the case of `CCCCCCC(=O)NC1=C(N2CC2)C(=O)C(NC(=O)CCCCCC)=C(N2CC2)C1=O`, the growth in the experiment on NCI-H23 lung is 33.6%; in the experiment with NCI-H226 lung, 75%; in the experiment with NCI-H322M lung, 79.5%; in the experiment with HOP-62 NSCLC, 47.2%; in the experiment with NCI-H460 lung, 24%; with HOP-92 NSCLC, 65.3%. Further, the growth was 39.2% in the experiment on NCI-H522 lung, 42.3% in the experiment on A549/ATCC NSCLC, 33.6% in the experiment with 786-0 renal and 3.58% (active) with COLO 205 colon.
In the case of `c1ccc(COc2ccc3[nH]cc(CCN(Cc4ccccc4)Cc4ccccc4)c3c2)cc1`, the growth in the experiment on NCI-H23 lung is 77.5%; in the experiment with NCI-H226 lung it was 73.8%; in the experiment with NCI-H322M lung it was 100%; in the experiment on HOP-62 NSCLC it was 99.4%; with NCI-H460 lung, 91.6%; with HOP-92 NSCLC, 81.6%. Further, the growth was 82.9% in the experiment with NCI-H522 lung, 85.2% with A549/ATCC NSCLC, 91.9% in the experiment on 786-0 renal and 101% with COLO 205 colon.
With `CC[C@]12C=CCN3CC[C@]4(C(=C(C(=O)OC)C1)Nc1cc(OC)c(OC(C)=O)cc14)[C@@H]32`, the growth in the experiment with NCI-H23 lung is 20.7%; in the experiment on NCI-H226 lung, 34.4%; in the experiment on NCI-H322M lung, 39%; in the experiment on HOP-62 NSCLC, 20.5%; in the experiment on NCI-H460 lung, 8.27% (active); in the experiment on HOP-92 NSCLC, 4.72% (active). For the same molecule, the growth is -1.97% (active) in the experiment on NCI-H522 lung, 16% in the experiment on A549/ATCC NSCLC, 5.06% (active) in the experiment on 786-0 renal and -22.8% (active) in the experiment on COLO 205 colon.
Regarding `NC(=O)CNc1ccc([As]=[As]c2ccc(NCC(N)=O)cc2)cc1` (stereo not given), the growth in the experiment with NCI-H23 lung is 62.2%; with NCI-H226 lung, 49.4%; with NCI-H322M lung, 83.5%; in the experiment with HOP-62 NSCLC, 94%; with NCI-H460 lung it was 83.2%; in the experiment with HOP-92 NSCLC, 63.6%. Further, the growth with NCI-H522 lung was 2.53% (active); in the experiment with A549/ATCC NSCLC, 81%; in the experiment with 786-0 renal, 29.7%; in the experiment with COLO 205 colon, 76.8%.
With `CC12CC=CCC1CCC1C2CCC2(C)C(c3ccc(=O)oc3)CCC12O` (stereo not given), the growth is -44.2% (active) in the experiment on NCI-H23 lung; -90.6% (active) in the experiment with NCI-H226 lung; -19.9% (active) in the experiment with NCI-H322M lung; -65.2% (active) with HOP-62 NSCLC; -70.4% (active) with NCI-H460 lung; 1.77% (active) in the experiment with HOP-92 NSCLC. In addition, the growth was -19.9% (active) in the experiment with NCI-H522 lung, -37.7% (active) in the experiment with A549/ATCC NSCLC, -42.4% (active) with 786-0 renal and -43.6% (active) in the experiment on COLO 205 colon.
Take `CC[C@H](C)[C@H](NC(=O)C12CC(NC(C)=O)(C1)C2)C(=O)N(C)[C@H](C[C@@H](OC(C)=O)c1nc(C(=O)N[C@@H](Cc2ccccc2)C[C@H](C)C(=O)OC)cs1)C(C)C`: the growth with NCI-H23 lung was 30.9%; with NCI-H226 lung, 19.9%; in the experiment on NCI-H322M lung, 51.3%; with HOP-62 NSCLC it was 20.3%; with NCI-H460 lung, 3.12% (active); with HOP-92 NSCLC, 19.9%. For the same molecule, the growth in the experiment with NCI-H522 lung was 1.64% (active); in the experiment on A549/ATCC NSCLC, 22.6%; in the experiment with 786-0 renal, 16%; in the experiment on COLO 205 colon, -31.5% (active).
Turning to `COC(=O)[C@@H](C)C[C@H](Cc1ccccc1)NC(=O)c1nc([C@@H](C[C@H](C(C)C)N(C)C(=O)[C@@H](NC(=O)[C@H]2C[C@H](O)CCN2C)C(C)C)OC(C)=O)sc1C(C)C`, the growth is 23.8% with NCI-H23 lung; -35.5% (active) in the experiment with NCI-H226 lung; 26.5% with NCI-H322M lung; 1.87% (active) in the experiment on HOP-62 NSCLC; 2.31% (active) in the experiment with NCI-H460 lung; 25% with HOP-92 NSCLC. The growth was -21.9% (active) in the experiment on NCI-H522 lung, 10.7% in the experiment with A549/ATCC NSCLC, 3.94% (active) in the experiment on 786-0 renal and -65.9% (active) in the experiment on COLO 205 colon.
Regarding `C=C1C[C@](OC)([C@H](O)C(=O)N[C@@H](OC)[C@@H]2C[C@@H](O)C(C)(C)[C@@H](C[C@@H](COC)OC)O2)O[C@H](C)[C@@H]1C`, the growth was -27.7% (active) in the experiment with NCI-H23 lung; -75.5% (active) with NCI-H226 lung; -21% (active) with NCI-H322M lung; -35.4% (active) in the experiment on HOP-62 NSCLC; -41.4% (active) in the experiment on NCI-H460 lung; -65.1% (active) in the experiment with HOP-92 NSCLC. The growth in the experiment with NCI-H522 lung is -55.1% (active); with A549/ATCC NSCLC, -49.1% (active); with 786-0 renal, -61.9% (active); in the experiment with COLO 205 colon, -15.6% (active).
As for `C=C1[C@@H](C)[C@H]2[C@H](Cc3ccccc3)NC(=O)[C@]23[C@@H](O)/C=C/[C@@](C)(O)C(=O)[C@@H](C)C/C=C/[C@H]3[C@@H]1O`, the growth was 68.2% in the experiment on NCI-H23 lung; 50.4% in the experiment with NCI-H226 lung; 92.2% in the experiment on NCI-H322M lung; 5.91% (active) in the experiment on HOP-62 NSCLC; 69.3% in the experiment on NCI-H460 lung; -9.38% (active) with HOP-92 NSCLC. Also, the growth with NCI-H522 lung is 28%; in the experiment on A549/ATCC NSCLC, 37.7%; in the experiment with 786-0 renal, 20.1%; with COLO 205 colon, -17.8% (active).
